Results on 8 compounds are retold here after PubChem BioAssay (NCI).

The panel holds about 83,000 compounds, 20% with a hit somewhere; the sample as a whole holds those more often.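 Plates (96-well) were seeded with cells, treated with compound at one concentration, and incubated for 48 hours before percent growth was determined.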 Unmarked numbers belong to inactive results. Active and inactive are the calls of the source. Rule for the calls: active = growth percent below 10; inactive = the rest.

Holding throughout (assay): NCI-60 one-dose screen, 48 h (100 = growth as untreated, 0 = no growth, -100 = all killed)
Holding throughout (conditions): 10 µM

The test system of assay [1] is HCT-15 colon.
In assay [2] the test system is HT29 colon.
Assay [3] deals with SNB-75 CNS.
Assay [4] has as its system SNB-19 CNS.
In assay [5] the test system is PC-3 prostate.
Assay [6] deals with SK-MEL-5 melanoma.
Assay [7] relates to UACC-62 melanoma.
The subject of assay [8] is LOX IMVI melanoma.
Assay [9] deals with SK-MEL-28 melanoma.
Assay [10] deals with SK-MEL-2 melanoma.
Assay [11] relates to EKVX NSCLC.
The test system of assay [12] is SN12C renal.
The subject of assay [13] is UO-31 renal.
Assay [14] deals with TK-10 renal.
Assay [15] deals with ACHN renal.
In assay [16] the test system is CAKI-1 renal.
Assay [17] concerns A498 renal.
Assay [18] deals with CCRF-CEM leukemia.
Assay [19] has as its system MOLT-4 leukemia.

As for `O=C(Nc1ccncc1)c1ccc(-n2c(=O)[nH]c3ccccc3c2=O)cc1`, the growth was 97.9% in [1]; 105% in assay [2]; 107% in [3]; 91.1% in assay [4]; 92.4% in [5]; 90.8% in assay [6]. Moreover, the growth was 76.9% in assay [7]; 83.9% in [8]; 104% in [9]; 91.9% in [10]; 94.2% in [11]; 90.5% in [12]. Moreover, the growth in assay [13] is 87.3%; in [14], 103%; in assay [15], 96.2%; in assay [16], 87.3%; in assay [17] it was 114%; in [18], -31.5% (active).
Take `O=C(CSc1nnc(-c2c[nH]c3ccccc23)n1-c1ccccc1)Nc1ccc(C(=O)/C=C/c2ccccc2Cl)cc1`: the growth was 67% in assay [1]; 91.6% in assay [2]; 80.3% in [3]; 84.8% in assay [4]; 61.2% in [5]; 89.8% in [6]. Further, the growth in assay [7] was 72.1%; in [8], 56.6%; in assay [10] it was 93.5%; in assay [11], 67.2%; in assay [12] it was 84.5%; in assay [13], 51.6%. In addition, the growth was 103% in assay [14]; 74.5% in assay [15]; 74% in [16]; 101% in assay [17]; 88.2% in assay [18]; 55.6% in assay [19].
With `Nc1nc(Nc2ccccc2)nn1Cc1c(Cl)cccc1Cl`, the growth is 37.5% in assay [1]; 54.4% in assay [2]; 67.5% in [3]; 58% in assay [4]; 27.4% in [5]; 23.5% in assay [6]. The growth in assay [7] was 33.5%; in assay [8], 16.3%; in assay [9] it was 55.5%; in assay [10], 49.2%; in [11] it was 20.2%; in assay [12] it was 44.5%. For the same compound, the growth is 11.8% in [13]; 53.8% in assay [14]; 13.9% in assay [15]; 27.9% in assay [16]; -3.12% (active) in [17]; 26.5% in assay [18]. The growth in assay [19] is 18.6%.
Turning to `O=C(Nc1cccc(-c2cn(-c3ccc4oc(=O)ccc4c3)nn2)c1)Nc1cc(C(F)(F)F)cc(C(F)(F)F)c1`, the growth in assay [1] is 19%; in [2] it was 44.9%; in [3] it was 17.8%; in assay [4], 27.4%; in [5], 27.7%; in [6], 2.67% (active). The growth in [7] was 11.3%; in [8] it was 17.2%; in assay [9] it was 22.5%; in assay [10], 29.6%; in [11], 13.5%; in assay [12], 24.6%. Further, the growth in assay [13] was 30.9%; in assay [14], 50.9%; in [15], 12.5%; in [16], 36.2%; in assay [17] it was 19.6%; in assay [18], 27.1%. Besides, in assay [19], the growth was 11.7%.
As for `Cc1ccc2nc(-c3ccc(-c4nnc(SCC(=O)Nc5ccc(Cl)cc5)o4)cc3)[nH]c2c1`, the growth is 21.9% in [1]; 31.2% in assay [2]; 101% in assay [3]; 26.7% in [4]; 14% in [5]; 83.9% in assay [6]. In addition, the growth in assay [7] was 56.3%; in assay [8], -45.6% (active); in assay [9] it was 39.7%; in [10], 95%; in [11], 58.7%; in [12] it was -3% (active). For the same compound, the growth is 56.6% in assay [13]; 7.34% (active) in [15]; 21.7% in assay [16]; 73.9% in [17]; 58.8% in [18]; 35.6% in assay [19].
Turning to `Cn1cc(/C=N/Nc2ccnc3cc(Cl)ccc23)c2ccccc21`, the growth in assay [1] was -92.2% (active); in assay [2] it was -40.1% (active); in [3] it was -85.8% (active); in assay [4], -79.8% (active); in assay [5], -51.5% (active); in assay [6], -98.2% (active). Moreover, the growth in [7] is -66.1% (active); in assay [8] it was -83.7% (active); in [9] it was -89.6% (active); in [10], -72.3% (active); in [11] it was -85.1% (active); in assay [12], -59.4% (active). Besides, the growth in assay [15] is -92.7% (active); in assay [16], -85.3% (active); in [17], -80.2% (active); in assay [18] it was -35.6% (active); in assay [19], -32.1% (active).
With `COC1CC(Cn2cc(COc3ccc4ccc(=O)oc4c3)nn2)C(OCc2ccccc2)C(OCc2ccccc2)C1OCc1ccccc1` (stereo not given), the growth in assay [1] was 88.9%; in assay [2], 108%; in assay [3], 92.5%; in [4], 95.1%; in [5], 92.7%; in assay [6], 83.2%. Further, the growth in [7] is 82.6%; in assay [8], 99.4%; in assay [9], 105%; in assay [10], 114%; in [11], 90.7%; in [12], 106%. The growth in assay [13] was 71.7%; in [14], 110%; in [15], 105%; in assay [17], 116%; in [18], 87%.
Consider `COc1ccc(CN2[C@@H](C(=O)NCc3ccc(C(=O)NO)cc3)Cc3c([nH]c4ccccc34)[C@@H]2C)cc1`, for which the growth in assay [1] is 19.1%; in assay [2], 17.6%; in assay [3], 15.8%; in [4], 40.3%; in assay [5], 29%; in [6], -21.1% (active). The growth is -20.9% (active) in [7]; 1.67% (active) in assay [8]; 17.6% in assay [9]; 2.82% (active) in assay [10]; 11.9% in assay [11]; 29.8% in assay [12]. For the same compound, the growth in [13] was 36%; in assay [14], 16.5%; in assay [15], 36%; in [16] it was 39.5%; in [17] it was -5.13% (active); in [18], 15.8%. The growth in assay [19] was 11.3%.
